ssDAF-12 act = activates DAF-12 receptor from parasite S. stercoralis | HEK293 ssDAF-12/GRIP1 lit1-tk-luc reporter, luminescence; % of 3 µM dafachronic acid response | activation, % at 6.8 µM | 370,000 tested, 1% active;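 active means activation above the mean over all tested compounds plus 3 SD, cut at about 0.9% in these data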
DAX1 inh-1 = DAX1 (NR0B1) inhibition, primary screen; inhibition, % at 6.8 µM; AID 652010; 370,000 tested, 1.1% active; HEK293T StAR-luciferase reporter, SF-1/DAX-1 repression relief;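 active means inhibition above the mean over all tested compounds plus 3 SD, cut at about 3.6% in these data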;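 further: higher inhibition means more luminescence from relief of DAX-1 repression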
DAX1 inh-2 = NR0B1 (DAX1) inhibition; P51843; HEK293 Gal4-DAX1 luciferase reporter, luminescence; inhibition, % at 6.75 µM; 340,000 tested, 0.99% active;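 active means inhibition above the mean over all tested compounds plus 3 SD, cut at about 4.2% in these data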;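 further: inhibition shows as a rise in luminescence from relieved DAX1 repression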
Target sequence (P51843 207-470 limits assumed): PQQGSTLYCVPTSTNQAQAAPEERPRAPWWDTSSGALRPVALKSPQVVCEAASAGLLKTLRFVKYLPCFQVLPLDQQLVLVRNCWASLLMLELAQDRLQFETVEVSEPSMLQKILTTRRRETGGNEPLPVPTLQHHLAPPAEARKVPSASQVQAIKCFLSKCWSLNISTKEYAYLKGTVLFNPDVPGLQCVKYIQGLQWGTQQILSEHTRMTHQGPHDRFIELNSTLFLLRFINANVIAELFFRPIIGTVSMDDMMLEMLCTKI
hgDAF-12 ag = activates the H. glycines DAF-12 receptor ligand-binding domain; HEK293 GAL4-hgDAF12 UAS-luciferase reporter, agonist luminescence; normalized to butyrate control; activation, % at 6.8 µM; 370,000 tested, 1.8% active;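 active means activation above a cutoff set at the mean of all screened compounds plus 3 SD, cut at about 10% in these data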
hcDAF-12 act = activates DAF-12 receptor from parasite H. contortus; activation, % at 6.8 µM; 370,000 tested, 1.4% active; HEK293 hcDAF-12 lit1-tk-luc reporter, luminescence; 0% DMSO, 100% Δ7-dafachronic acid; AID 652067;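 active means activation above the mean of all tested compounds plus 3 SD, cut at about 5.5% in these data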
Numbers stand for hits; n = inactive; x = not tested or not shown. Only some compounds are listed: those with a hit (about 4.1% of all), similar ones and a draw of the others.

SMILES	ssDAF-12 act	DAX1 inh-1	DAX1 inh-2	hgDAF-12 ag	hcDAF-12 act
CN(CC#CC1=CCCCC1)/C(N)=N/C(=O)OCc1ccccc1	n	n	x	n	n
CN(CC(=O)Nc1ccc(F)cc1)C(=O)COC(=O)CN1C(=O)NC2(CCCC2)C1=O	n	n	n	n	5.8
O=C(CSc1nnc(COc2ccccc2)n1-c1ccccc1)Nc1ccc(S(=O)(=O)Nc2nccs2)cc1	n	n	x	n	n
O=C(CCNc1ccc(Cc2ccncc2)cc1)c1ccc([N+](=O)[O-])cc1	11	n	n	n	n
CC(C)(C)S(=O)(=O)N1C[C@@H]2CC(=O)C=C2[C@H]1CCO	n	n	x	n	n
CCN(CC)S(=O)(=O)c1ccc(NN)nc1	1.4	n	n	n	n
O=[N+]([O-])c1ccc(Nc2ccc3ccccc3c2)nc1	n	n	n	11	n
Cn1c(/N=C/c2cccs2)nc2ccccc21	n	n	n	n	5.8
C=CCOc1ccccc1CN1CCC(n2nccc2NC(=O)c2ccccc2)CC1	n	n	n	n	n
CCOC(=O)c1c(C)oc2cc(Cl)c(O)c(CN(C)C)c12	n	n	n	13	n
CCC(C)(C)NC(=O)CN(Cc1cccs1)C(=O)CNS(=O)(=O)c1ccc(C)cc1	n	n	6.4	n	n
Cc1csc(N/N=C/c2c(F)cccc2Cl)n1	n	n	n	n	6.5
O=C(OCc1nc2ccccc2s1)c1ccc(Br)o1	n	n	4.6	n	n
CCCCCc1ccc(-c2n[nH]c(=O)c3ccccc23)cc1	n	n	x	n	n
COCCN1Cc2cc(C(=O)OC)c3c(c2C1=O)c1cc(OC)ccc1n3C(=O)c1ccccc1	n	n	x	n	n
Brc1ccc(-c2cn3c(n2)SCC3)cc1	n	n	n	11	n
Cn1c(/N=C/c2cc(Cl)ccc2O)nc2ccccc21	1.6	n	x	n	6.5
CCOC(=O)[C@@H]1[C@H]2COc3ccc(Br)cc3[C@@H]2N2C(=O)N(c3cccc(F)c3)C(=O)[C@]12C	n	n	n	n	n
CCOC(=O)CNC(=O)CSc1nnc(-c2ccccc2)n1CC	n	n	x	n	n
Cc1ccc(SCCSc2nc(C)cc(=O)[nH]2)cc1	n	n	5.0	n	n
Cc1cc(Br)cn2c(Cc3ccsc3)c(-c3ccccc3)nc12	n	n	x	n	n
CNC(=O)CN(c1ccc(F)cc1)S(=O)(=O)c1cc(C)ccc1OC	n	n	4.3	n	n
COc1ccccc1NC(=S)N1CC(C)OC(C)C1 (centres undefined)	n	n	4.6	n	n
N#Cc1cc2c(nc1SCC(=O)Nc1nccs1)CCCCC2	1.0	7.7	n	21	11
CC(=O)Nc1ccc(C(=O)N/N=C/c2ccccc2OCc2ccccc2)cc1	n	n	4.3	n	n
SMILES	ssDAF-12 act	DAX1 inh-1	DAX1 inh-2	hgDAF-12 ag	hcDAF-12 act
CCCCNC(=O)C[C@@H]1C[C@@]2(C(=O)OCC)CCC=C2N(CCC2=CCCCC2)C1=O	n	n	x	n	n
COc1ccc(CCC2(C)NC(=O)N(C(C)C(=O)Nc3ccccc3F)C2=O)cc1 (centres undefined)	n	n	n	n	n
O=C1CSc2ccc(S(=O)(=O)CCC(=O)NC3CCCCC3)cc2N1	n	n	n	n	n
O=C(CCCN1C(=O)/C(=C\c2ccccc2)SC1=S)Nc1cccc(C(=O)O)c1	n	n	n	n	n
CCN1CCN(C(=O)c2cc3sccc3n2CC(=O)c2ccccc2)CC1	1.2	n	n	n	n
Cc1cc(C(=O)CN2C(=O)C3CC=CCC3C2=O)c(C)n1-c1ccccc1 (centres undefined)	n	n	n	11	n
O=C(COC(=O)Cn1cnc2ccccc2c1=O)Nc1ccc(Cl)c(C(F)(F)F)c1	1.5	n	n	n	n
CC(C)c1ccc(OCC(=O)NCc2ccccc2)cc1	n	n	n	n	n
O=c1ccccn1CCOc1ccc(Cl)cc1	n	n	n	n	n
Cc1ccc(-c2cc(C(=O)NCCCn3ccnc3)no2)cc1	n	n	n	n	n
COc1cccc(/C=C(\C#N)c2nc3ccc(C)cc3[nH]2)c1OCC(=O)O	n	n	n	n	6.1
COC(=O)c1ccc(NC(=O)CN(c2ccc(OC)cc2)S(C)(=O)=O)cc1	n	n	n	12	n
Cc1cc(OCC(=O)N2CCC(C(N)=O)CC2)c2c(C)cc(=O)oc2c1	n	n	7.5	n	n
CC1CCN(Cc2ccc(NC(=O)CC3Oc4ccccc4NC3=O)cc2)CC1 (centres undefined)	n	n	6.2	n	n
N#Cc1ccc(Cn2ccc3ccc(-c4ccc5ccn(C(=O)C6CC6)c5c4)cc32)cc1	n	n	x	n	n
COc1ccc2oc(=O)c(-c3nc4ccccc4o3)cc2c1	n	n	n	n	n
Clc1ccc(-c2nnc(CCc3ccccc3)o2)c(Cl)c1	n	n	n	n	5.8
Cc1ccc(C(=O)Nc2nnc(COCCO)s2)cc1	1.0	n	x	n	6.0
O=C1NC[C@H](Cc2ccc(O)cc2)N(C[C@@H]2CCCN2C[C@H](Cc2ccc(O)cc2)N2C[C@H](Cc3ccccc3)N(CCc3ccccc3)C(=O)C2=O)C1=O	n	n	x	n	n
O=C(CSc1ccc(-c2ccncc2)nn1)N1CCCCC1	n	n	n	n	n
Cc1ccc(C(=O)c2cc3ccccc3o2)cc1C	n	n	n	11.1	n
COc1ccc(N2CCN(CCCNC(=O)CCc3cccc(F)c3)CC2)cc1	n	n	x	n	n
Oc1ccc(-c2nccc(-c3ccc(F)cc3)n2)cc1	n	n	n	n	n
CC(C)c1ccc2oc(-c3ccc(NC(=O)c4ncn[nH]4)cc3)nc2c1	n	4.0	n	n	n
CCCN(C(=O)CCc1cn(CCC)c2ccccc12)c1ccc(Oc2cccnc2)cc1	n	n	x	n	n
SMILES	ssDAF-12 act	DAX1 inh-1	DAX1 inh-2	hgDAF-12 ag	hcDAF-12 act
CC1CC(=O)c2cnc(Nc3cccc(C(F)(F)F)c3)nc2C1 (centres undefined)	n	n	n	n	n
CC(=O)c1cccc(NC(=S)NC(=O)c2ccccc2)c1	n	n	n	12	n
CC(=O)OCC(=O)N1CCN(C(=O)C(=O)c2cccc(C(F)(F)F)c2)CC1	n	n	x	n	n
O=C(NN=Cc1ccccc1C(F)(F)F)c1cc(-c2ccc(Cl)cc2)n[nH]1	n	n	x	n	n
C(=C\c1ccccc1)/CSc1ccccn1	n	n	4.4	n	n
O=C(NCc1cccs1)c1ccc2sc(COCCO)nc2c1	n	n	x	n	n
COc1ccc(OCCSc2nc3nc(C)cc(C)n3n2)cc1	n	n	n	n	n
Cn1c(=O)c2cc(NC(=O)NCc3ccccc3)ccc2n1C/C=C/c1ccccc1	n	n	x	11	n
COc1ccc(C)cc1S(=O)(=O)N(CC(=O)O)c1ccc(C)cc1	n	n	n	n	n
COc1cc(C(=O)Nc2ccc(C)cc2)c2ccccc2n1	n	n	n	n	5.7
C(=N\Nc1ncnc2nc[nH]c12)/c1cccs1	n	n	5.7	n	n
O=C(c1cc(-c2cccc(Cl)c2)on1)N1CCOCC1	n	n	n	11.0	n
O=C(c1cccc(COc2ccc(Cl)cc2Cl)c1)N1CCN(c2ccccn2)CC1	n	n	n	10.7	n
CCn1cc(Cl)c(C(=O)Nc2nccs2)n1	n	n	n	n	6.4

Compound activity as filed in PubChem.
